The record followed here is PubChem BioAssay (NCATS).

Results filed as inconclusive are left out. Values without a mark were called inactive. Activity calls are given as the source filed them. Unless noted, calls come from the whole dose curve; as a rule, active = well fitted curve in the direction sought with a large enough effect in the repeat runs; inconclusive = weak or mixed curves; inactive = no such curve, though single readings can be large; an effect the other way counts as inactive or inconclusive.

A short description of test [1]: A High-Content qHTS Against Drug Library for the Identification of Small Molecules that Inhibit DYT1 Early Onset Primary Dystonia-Associated Cell Pathology (AID 1645839; calls by dose curve; note: series mostly up to about 46 µM). In outline:
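Readout: %pathology, the punctate EGFP-TorsinA distribution from imaging, as the primary channel and cell count as the toxicity counterscreen. HEK293 Flp-In cells expressing delE TorsinA were induced with tetracycline and treated with compound for 48 h.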
A general note: Quantitative high-throughput screening tests each substance at several concentrations.

In test [2] the target is Cytochrome P450 2D6 (Homo sapiens) (UniProt P10635). Nature of the test: Cytochrome P450 family 2 subfamily D member 6 (CYP2D6) small molecule antagonists: luciferase biochemical (cell-free) qHTS assay (AID 1645840). For activity change, negative = inhibition: series mostly up to about 57 µM; % is set by controls: 0 for no effect and ±100 for the full control effect. Note: nearly all actives have a fitted effect of over 55% in size. Note: potency is the fitted concentration of half-maximal effect. In outline: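 P450-Glo luminescent screen: recombinant CYP2D6 enzyme–proluciferin substrate mix preincubated with compound 10 min at room temperature, then NADPH regeneration added for 1 h at room temperature. Detection reagent added for 20 min; luciferin light read as relative luminescence units.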

In test [3] the target is Cytochrome P450 2C9 (Homo sapiens) (UniProt P11712). The test can be described thus: Cytochrome P450 family 2 subfamily C member 9 (CYP2C9) small molecule antagonists: luciferase biochemical (cell-free) qHTS assay (AID 1645842). For activity change, negative = inhibition: series mostly up to about 57 µM; % is set by controls: 0 for no effect and ±100 for the full control effect. Note: nearly all actives have a fitted effect of over 55% in size. Note: potency is the fitted concentration of half-maximal effect. In outline:
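Luminescence, after 20 min with luciferin detection reagent, reflected CYP2C9 turnover during a 1 h NADPH-driven reaction at 37C. Enzyme-substrate mix contained 0.4% bovine serum albumin and was preincubated with compound 10 min at room temperature.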

Test [4] in a line: Primary qHTS for inhibitors of nuclear receptor binding SET domain protein 2 (NSD2) in an isogenic RCH-ACV NSD2 p.E1099K mutant (9B) (AID 1645876; active = well fitted curve in the direction sought with a large enough effect; an effect the other way counts as inactive or inconclusive; note: nearly all actives have a fitted effect of over 70% in size; for activity change, negative = viability loss: % is set by controls: 0 for no effect and ±100 for the full control effect).
Test [5] can be described thus: Primary qHTS for inhibitors of nuclear receptor binding SET domain protein 2 (NSD2) in an RCH-ACV wild type WT cells (2C) (AID 1645877; active = well fitted curve in the direction sought with a large enough effect; an effect the other way counts as inactive or inconclusive; note: nearly all actives have a fitted effect of over 70% in size).
In test [6] the target is Papain (Carica papaya) (UniProt P00784). Nature of the test: Primary qHTS assay for inhibitors of the protease papain (AID 1645873; active = well fitted curve in the direction sought with a large enough effect; an effect the other way counts as inactive or inconclusive;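 note: papain turnover of Z-FR-AMC read as the AMC fluorescence gain over 10 min; series mostly up to about 50 µM; % is set by controls: 0 for no effect and ±100 for the full control effect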).
Test [7] concerns the target Rap guanine nucleotide exchange factor 3 (Homo sapiens) (UniProt O95398). Nature of the test: Confirmatory qHTS for agonist of cAMP-regulated guanine nucleotide exchange factor 3 (EPAC1) (AID 1645881; active = well fitted curve in the direction sought with a large enough effect; an effect the other way counts as inactive or inconclusive;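 note: EPAC1 catalysed release of BODIPY-GDP from Rap1B seen as fluorescence loss; nearly all actives have a fitted effect of over 75% in size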).
Test [8] addresses N-terminal Xaa-Pro-Lys N-methyltransferase 1 (Homo sapiens) (UniProt Q9BV86). Nature of the test: Confirmatory qHTS for Inhibitors of N-terminal methyltransferase 1 (NTMT1): MTaseGlo Assay (AID 1645874; active = well fitted curve in the direction sought with a large enough effect; an effect the other way counts as inactive or inconclusive; note: potency is the fitted concentration of half-maximal effect; nearly all actives have a fitted effect of over 65% in size). The note with it: NTMT1 enzyme, MTase-Glo SAH luminescence. The essentials:
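Luminescent MTase-Glo read-out of SAH. 125 nM NTMT1, 100 uM SAM, 1 uM SPKRIA substrate, 30 min RT reaction after 15 min compound preincubation. Normalized to no-enzyme and DMSO controls; Hill fit.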

Test [9] has as its target Rap guanine nucleotide exchange factor 3 (Homo sapiens) (UniProt O95398). The test can be described thus: Confirmatory qHTS for antagonist of cAMP-regulated guanine nucleotide exchange factor 3 (EPAC1) (AID 1645880; active = well fitted curve in the direction sought with a large enough effect; an effect the other way counts as inactive or inconclusive;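 note: plate controls were DMSO only for no effect and full effect of the ATA control for full effect; nearly all actives have a fitted effect of over 55% in size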). The essentials: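 Nucleotide exchange uses 100 nM EPAC1, 250 nM RAP1B-BODIPY-GDP and 50 uM GDP, with compounds in a concentration-titration series. After 5 min at room temperature, fluorescence (480 nm ex/540 nm em) is read every 5 min for 30 min. Data are normalized to control ATA and DMSO.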

Sequence of Rap guanine nucleotide exchange factor 3 (Homo sapiens) (O95398 whole entry, looked up): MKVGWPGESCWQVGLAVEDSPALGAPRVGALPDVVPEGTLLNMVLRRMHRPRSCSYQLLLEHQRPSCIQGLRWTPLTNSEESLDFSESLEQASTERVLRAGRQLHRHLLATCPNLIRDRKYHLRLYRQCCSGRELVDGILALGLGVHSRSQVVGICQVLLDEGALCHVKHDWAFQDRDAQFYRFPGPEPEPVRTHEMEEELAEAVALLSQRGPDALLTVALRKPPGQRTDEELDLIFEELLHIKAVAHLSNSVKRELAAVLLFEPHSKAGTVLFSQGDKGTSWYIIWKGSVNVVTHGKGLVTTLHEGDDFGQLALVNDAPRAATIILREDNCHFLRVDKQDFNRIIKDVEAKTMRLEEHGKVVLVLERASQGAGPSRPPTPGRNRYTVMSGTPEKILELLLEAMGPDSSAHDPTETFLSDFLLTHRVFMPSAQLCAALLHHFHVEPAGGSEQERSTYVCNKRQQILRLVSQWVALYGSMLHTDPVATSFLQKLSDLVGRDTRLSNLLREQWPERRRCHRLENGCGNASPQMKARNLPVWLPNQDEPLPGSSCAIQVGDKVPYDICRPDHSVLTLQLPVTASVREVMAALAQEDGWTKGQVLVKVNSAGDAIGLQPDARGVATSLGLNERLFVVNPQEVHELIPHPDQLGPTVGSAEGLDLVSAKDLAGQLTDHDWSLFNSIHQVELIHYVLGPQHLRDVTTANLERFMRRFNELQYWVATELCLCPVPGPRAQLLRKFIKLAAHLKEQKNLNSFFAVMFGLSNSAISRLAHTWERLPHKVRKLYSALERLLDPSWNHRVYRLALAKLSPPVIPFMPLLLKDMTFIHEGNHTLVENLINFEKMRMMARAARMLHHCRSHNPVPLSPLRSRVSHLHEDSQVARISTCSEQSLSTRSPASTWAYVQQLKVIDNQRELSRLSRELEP
Sequence of Cytochrome P450 2D6 (Homo sapiens) (P10635 whole entry, looked up): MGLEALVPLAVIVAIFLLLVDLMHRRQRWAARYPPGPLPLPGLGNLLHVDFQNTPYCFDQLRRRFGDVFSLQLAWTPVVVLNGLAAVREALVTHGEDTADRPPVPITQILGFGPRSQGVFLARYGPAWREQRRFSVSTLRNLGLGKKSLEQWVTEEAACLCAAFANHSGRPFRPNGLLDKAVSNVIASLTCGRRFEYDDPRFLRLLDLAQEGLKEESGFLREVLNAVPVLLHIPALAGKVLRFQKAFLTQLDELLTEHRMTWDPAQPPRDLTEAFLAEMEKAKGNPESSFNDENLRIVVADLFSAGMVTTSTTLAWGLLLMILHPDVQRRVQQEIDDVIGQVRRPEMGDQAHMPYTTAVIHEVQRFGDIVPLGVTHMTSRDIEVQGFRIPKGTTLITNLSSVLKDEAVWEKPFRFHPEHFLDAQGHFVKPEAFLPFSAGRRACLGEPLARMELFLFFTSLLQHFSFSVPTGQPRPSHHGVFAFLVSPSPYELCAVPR
Sequence of Papain (Carica papaya) (P00784 whole entry, looked up): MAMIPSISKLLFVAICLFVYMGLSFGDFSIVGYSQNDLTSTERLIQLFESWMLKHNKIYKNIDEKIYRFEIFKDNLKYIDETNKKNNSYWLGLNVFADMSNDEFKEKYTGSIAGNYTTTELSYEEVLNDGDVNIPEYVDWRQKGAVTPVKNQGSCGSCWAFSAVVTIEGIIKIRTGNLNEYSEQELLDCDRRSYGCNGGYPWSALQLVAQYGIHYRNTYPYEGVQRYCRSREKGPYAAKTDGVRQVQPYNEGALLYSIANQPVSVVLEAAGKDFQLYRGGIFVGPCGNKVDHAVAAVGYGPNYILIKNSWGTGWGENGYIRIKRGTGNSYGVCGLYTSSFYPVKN
Sequence of Cytochrome P450 2C9 (Homo sapiens) (P11712 whole entry, looked up): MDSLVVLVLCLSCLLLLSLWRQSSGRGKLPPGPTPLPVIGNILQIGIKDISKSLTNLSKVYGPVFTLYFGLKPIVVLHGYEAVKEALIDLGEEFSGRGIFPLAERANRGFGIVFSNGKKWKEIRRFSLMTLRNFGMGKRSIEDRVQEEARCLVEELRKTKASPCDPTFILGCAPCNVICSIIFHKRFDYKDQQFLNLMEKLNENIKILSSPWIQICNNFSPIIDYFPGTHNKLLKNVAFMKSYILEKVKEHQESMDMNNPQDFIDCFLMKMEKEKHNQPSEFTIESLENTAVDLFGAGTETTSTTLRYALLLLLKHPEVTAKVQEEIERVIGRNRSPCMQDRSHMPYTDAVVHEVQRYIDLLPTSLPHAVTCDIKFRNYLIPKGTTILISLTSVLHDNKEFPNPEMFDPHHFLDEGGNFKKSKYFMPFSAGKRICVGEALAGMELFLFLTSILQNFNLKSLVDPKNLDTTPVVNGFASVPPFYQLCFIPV
Sequence of N-terminal Xaa-Pro-Lys N-methyltransferase 1 (Homo sapiens) (Q9BV86 whole entry, looked up): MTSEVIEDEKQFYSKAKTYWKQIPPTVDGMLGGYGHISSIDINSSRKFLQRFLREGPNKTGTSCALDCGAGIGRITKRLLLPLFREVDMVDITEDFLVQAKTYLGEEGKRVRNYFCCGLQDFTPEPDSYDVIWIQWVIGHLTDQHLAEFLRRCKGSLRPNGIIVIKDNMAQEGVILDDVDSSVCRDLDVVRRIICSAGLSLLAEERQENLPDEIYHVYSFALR

For the molecule `C=CCn1c(=O)n([C@@H]2O[C@H](CO)[C@@H](O)[C@H]2O)c2nc(N)[nH]c(=O)c21`, the Potency result in [1], in [2], in [3] and in [4] was “inactive” in each case.
`CN1[C@@H]2CC[C@H]1CC(OC(=O)C(O)c1ccccc1)C2` (stereo partly specified): the Potency result in [1], in test [2], in test [3] and in [4] was “inactive” in each case.
On to `Nc1nc2c(ncn2CCC(CO)CO)c(=O)[nH]1`, for which the Potency entry in [1], in [2], in [3], in [4] and in [5] was “inactive” each time.
Take `CCCCN1CCCC[C@H]1C(=O)Nc1c(C)cccc1C`: the Potency entry in test [1], in test [3] and in test [4] was “inactive” throughout. The Potency in [2] is 0.275 µM (active).
Consider `NCCNCCNCCNCCN`, for which the % pathology change, negative = correction in [1] was 14.9% [at 9.22 µM]. In addition, the activity change, negative = inhibition in test [2] was 12.4% [at 11.5 µM]; in test [3] it was 18.2% [at 11.5 µM]. Also, in test [4], the activity change, negative = viability loss was -1.38% [at 9.23 µM].
With `CCN(CC)C(C)CN1c2ccccc2Sc2ccccc21` (stereo unspecified), the Potency result in test [1], in test [3], in test [6], in test [4], in test [5] and in test [7] was “inactive” in each case. Also, the Potency in test [2] was 19.5 µM (active).
For the molecule `O=C1O[C@H]([C@@H](O)CO)C(O)=C1O`, the Potency entry in test [1], in test [2], in [3] and in test [4] was “inactive” in each case.
Turning to `C[C@]12CC[C@@H]3c4ccc(O)cc4CC[C@H]3[C@@H]1CC[C@@H]2OC(=O)CCC1CCCC1`, the Potency result in test [1], in test [2] and in test [4] was “inactive” each time. The Potency in test [3] was 19 µM (active).
Consider `N[C@@H](CSCCCO)C(=O)O`, for which the Potency result in test [1], in test [2], in [3] and in test [4] was “inactive” in each case.
With `Cc1cc(O)cc2c1O[C@](C)(CCC[C@H](C)CCC[C@H](C)CCCC(C)C)CC2`, the Potency entry in test [1], in test [2], in test [3] and in test [4] was “inactive” each time.
For `C#CCN(C)Cc1ccccc1`, the Potency result in test [1], in test [2], in test [3], in [6], in test [4] and in test [5] was “inactive” in each case.
Turning to `CC(=O)Oc1ccc(C2(c3ccc(OC(C)=O)cc3)C(=O)Nc3ccccc32)cc1`, the Potency entry in [1], in [2] and in [4] was “inactive” in each case. Also, the Potency in test [3] was 5.49 µM (active).
Take `Oc1ccc(C(O)CNCCCCCCNCC(O)c2ccc(O)c(O)c2)cc1O` (stereo unspecified): the Potency entry in [1], in [2], in test [3], in test [4] and in test [5] was “inactive” in each case.
With `CC1CC(OC(=O)C(O)c2ccccc2)CC(C)(C)N1C` (stereo unspecified), the Potency entry in [1], in test [2], in test [3] and in test [4] was “inactive” each time.
For `COc1ccc2[nH]c(S(=O)Cc3ncc(C)c(OC)c3C)nc2n1` (stereo unspecified), the Potency result in test [1], in [2], in test [4] and in test [5] was “inactive” throughout. Also, the Potency in [3] was 10.7 µM (active); in test [8], 35.5 µM (active).
In the case of `CCCCN(CCCC)CCCOC(=O)c1ccc(N)cc1`, the Potency entry in [1], in test [3], in test [4] and in test [5] was “inactive” in each case. Besides, the Potency in test [2] is 0.0309 µM (active).
As for `O=S(=O)(O)c1cc(I)c(O)c2ncccc12`, the Potency result in test [1], in test [2], in [3], in test [4] and in [5] was “inactive” each time.
Consider `CCC(=O)Nc1ccc(O)cc1`, for which the Potency result in test [1], in [2], in test [3] and in [4] was “inactive” throughout.
With `CNC(=O)Oc1ccc2c(c1)[C@]1(C)CCN(C)[C@@H]1N2C`, the Potency result in test [1], in test [3], in test [6], in [4], in test [5] and in test [9] was “inactive” throughout. The Potency result in test [7] was “inactive”. In test [2], the Potency is 0.977 µM (active).
With `CC(O)COc1ccccc1` (stereo unspecified), the Potency result in test [1], in test [2], in test [3] and in [4] was “inactive” throughout.
As to `CC(C)(C)NCC(O)COc1ccc(NC(=O)NC2CCCCC2)cc1` (stereo unspecified), the Potency entry in test [1], in [2], in test [3] and in [4] was “inactive” throughout.
On to `Cc1ccc(C(C)C)cc2c(C)ccc1-2`, for which the Potency result in test [1], in test [2], in [3] and in test [4] was “inactive” in each case.
Take `CCCCC(CC)COC(=O)c1ccccc1O` (stereo unspecified): the Potency result in test [1], in test [2], in test [3] and in test [4] was “inactive” each time.
`NS(=O)(=O)c1cc2c(cc1Cl)NC(CSCc1ccccc1)=NS2(=O)=O`: the Potency result in test [1] and in test [4] was “inactive” in each case. Also, the Potency in test [2] was 13.8 µM (active); in [3] it was 5.49 µM (active).
Take `Cn1c(=O)c2c(ncn2CC2OCCO2)n(C)c1=O`: the Potency entry in test [1], in test [2], in test [3] and in test [4] was “inactive” throughout.
As to `N[C@H]1C(O)O[C@H](CO)[C@@H](O)[C@@H]1O` (stereo partly specified), the Potency result in [1], in test [2], in test [3] and in test [4] was “inactive” throughout.
On to `O=C(O)[C@H](O)c1ccccc1`, for which the Potency result in test [1], in test [2], in test [3] and in [4] was “inactive” each time.
With `O=c1cc[nH]c(=O)[nH]1`, the Potency entry in test [1], in test [2], in test [3], in test [4] and in [5] was “inactive” in each case.
Consider `CCC(=O)c1ccc(O)cc1`, for which the Potency result in test [1], in test [2], in test [3] and in test [4] was “inactive” throughout.
As for `C[C@@H]1CCN(C(=O)[C@H](CCCN=C(N)N)NS(=O)(=O)c2cccc3c2NC[C@H](C)C3)[C@@H](C(=O)O)C1`, the Potency entry in [1], in test [2], in [3], in test [4] and in test [5] was “inactive” each time.
Consider `CCCn1cnc2c1c(=O)n(CCCCC(C)=O)c(=O)n2C`, for which the Potency entry in test [1], in test [2], in [3], in [6], in test [4] and in [5] was “inactive” in each case.
For `O=C(O)c1ccccc1-c1ccc(C(F)(F)F)cc1`, the Potency result in test [1], in test [2], in test [3] and in test [4] was “inactive” throughout.
As to `C[C@H]1O[C@H](O[C@H]2[C@H](O)[C@@H](O)[C@@H](O[C@H]3[C@H](O)[C@@H](O)[C@H](O)O[C@@H]3CO)O[C@@H]2CO)[C@H](O)[C@@H](O)[C@@H]1N[C@H]1C=C(CO)[C@@H](O)[C@H](O)[C@H]1O`, the Potency result in test [1], in [2], in test [3] and in test [4] was “inactive” throughout.
